Compound in the assay: CC(C)c1cccc(C(C)C)c1N1C(=O)c2ccc(O)cc2C1=O
As to the kind of experiment: reporter fold induction vs vehicle; higher = higher reporter activity. Here is the method:
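Attagene multiplexed transcription-factor reporter assay (48 cis response elements and 25 trans nuclear-receptor constructs) treated with 5HPP-33 at 8 concentrations (0.091–200 µM). The response is fold induction of reporter activity relative to vehicle control. Cell line and time not stated in the paper; tested in ToxCast Phase II for this study.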

The text below walks through data of the supplement of paper PMC3616981.

In the case of PXR_TRANS, the reporter fold induction was 1.15 (0.091 µM); 2.07 (0.274 µM); 3.25 (0.823 µM); 4.39 (2.469 µM); 3.39 (7.407 µM); 3.71 (22.22 µM). The reporter fold induction (66.67 µM) was found to be 3.61 and the reporter fold induction (200 µM) was found to be 1.33.

HNF4a_TRANS: the reporter fold induction by setting is: (0.091 µM) 1.1; (0.274 µM) 1.42; (0.823 µM) 0.883; (2.469 µM) 1.11; (7.407 µM) 1.1; (22.22 µM) 1.07. Moreover, the reporter fold induction was 0.715 (66.67 µM) and 0.473 (200 µM).

Consider IR1_CIS, for which the reporter fold induction (0.091 µM) is 1.07; the reporter fold induction (0.274 µM) was determined as 0.953; the reporter fold induction (0.823 µM) is 1.02; the reporter fold induction (2.469 µM) was 1.01; the reporter fold induction (7.407 µM) came to 1.08; the reporter fold induction (22.22 µM) is 0.864. The reporter fold induction (66.67 µM) was determined as 0.788 and the reporter fold induction (200 µM) amounted to 0.644.

On to STAT3_CIS, for which the reporter fold induction is, setting by setting: (0.091 µM) 1.05; (0.274 µM) 1; (0.823 µM) 0.995; (2.469 µM) 0.975; (7.407 µM) 0.977; (22.22 µM) 1.15. Also, the reporter fold induction by setting is: (66.67 µM) 1.02; (200 µM) 0.913.

Regarding GLI_CIS, the reporter fold induction runs as follows: (0.091 µM) 1.04; (0.274 µM) 0.925; (0.823 µM) 1; (2.469 µM) 1.04; (7.407 µM) 0.914; (22.22 µM) 0.833. Further, the reporter fold induction reads like this: (66.67 µM) 1.19; (200 µM) 2.1.
